Results filed as inconclusive are left out. The source made the active and inactive calls. Calls follow the shape of the dose curve; as a rule, active = well fitted curve in the direction sought with a large enough effect in the repeat runs; inconclusive = weak or mixed curves; inactive = no such curve, though single readings can be large; an effect the other way counts as inactive or inconclusive.
Key:
[1] = qHTS RealTime-Glo MT Cell Viability Assay in HEK293 cells - 0 hour (AID 1224880); also: top concentration of the series differs between compounds; nearly all actives have a fitted effect of over 45% in size
Procedure, shortened: (§1)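 600 HEK293 cells per well, dispensed already mixed with RealTime-Glo MT reagents. Compound dosing came 5 h later. The same wells were read for luminescence at 0, 8, 16, 24, 32 and 40 h of exposure at 37 C.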

[2] = A CellTox Green Cytotoxicity Assay to monitor cytotoxicity in HEK293 cells - 32 hour (AID 1224881); also: nearly all actives have a fitted effect of over 40% in size
Procedure, shortened: (§2)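 Dead-cell fluorescence measured kinetically: asymmetric cyanine dye, HEK293, 600 cells/well, 5 h settle, 23 nL cpd/DMSO, 37 C, reads 0–40 h every 8 h.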

[3] = A CellTox Green Cytotoxicity Assay to monitor cytotoxicity in HepG2 cells - 0 hour (AID 1224882); also: nearly all actives have a fitted effect of over 35% in size
Procedure, shortened: (§3)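 First, HepG2 cells (600/well) mixed with reagent were plated; second, after 5 h at 37 C they received compounds via pintool; third, fluorescence was measured at 0 h through 40 h at 8 h intervals.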

[4] = A CellTox Green Cytotoxicity Assay to monitor cytotoxicity in HepG2 cells - 32 hour (AID 1224883); also: nearly all actives have a fitted effect of over 50% in size
Procedure, shortened: as §3

[5] = A CellTox Green Cytotoxicity Assay to monitor cytotoxicity in HEK293 cells - 8 hour (AID 1224884); also: nearly all actives have a fitted effect of over 35% in size
Procedure, shortened: as §2

[6] = qHTS RealTime-Glo MT Cell Viability Assay in HepG2 cells - 16 hour (AID 1224885); also: nearly all actives have a fitted effect of over 50% in size
Procedure, shortened: (§4)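 HepG2 cells (600/well) were dispensed with RealTime-Glo reagents, incubated 5 h at 37 °C, then treated with compounds in DMSO for up to 40 h. Nonlytic NanoLuc luminescence reflecting viable cells was read at each stated time point.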

[7] = qHTS RealTime-Glo MT Cell Viability Assay in HEK293 cells - 24 hour (AID 1224886); also: nearly all actives have a fitted effect of over 50% in size; also: potency is read from the fitted curve at half-maximal effect; as to activity change, negative = cytotoxicity: top concentration of the series differs between compounds
Procedure, shortened: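 HEK293 cells seeded with NanoLuc/prosubstrate reagent, rested 5 h at 37 C, then dosed and kept at 37 C up to 40 h. Nonlytic real-time luminescence from viable cells read at 0, 8, 16, 24, 32 and 40 h.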

[8] = qHTS RealTime-Glo MT Cell Viability Assay in HEK293 cells - 8 hour (AID 1224887); also: nearly all actives have a fitted effect of over 50% in size; also: potency is read from the fitted curve at half-maximal effect; as to activity change, negative = cytotoxicity: top concentration of the series differs between compounds
Procedure, shortened: as §1

[9] = A CellTox Green Cytotoxicity Assay to monitor cytotoxicity in HEK293 cells - 16 hour (AID 1224888); also: nearly all actives have a fitted effect of over 35% in size
Procedure, shortened: as §2

[10] = qHTS RealTime-Glo MT Cell Viability Assay in HepG2 cells - 0 hour (AID 1224889); also: nearly all actives have a fitted effect of over 50% in size
Procedure, shortened: as §4
% is scaled to controls: 0 for no effect and ±100 for the full control effect.

C#CC(C)(O)CC(C)C (configuration not stated)
inactive: outcome [1] | Potency [2] | Potency [3] | Potency [4] | Potency [5] | outcome [6] | Potency [7] | Potency [8] | Potency [9] | Potency [10]

O=S(=O)(O)c1ccccc1O
inactive: outcome [1] | Potency [2] | Potency [3] | Potency [4] | Potency [5] | outcome [6] | Potency [7] | Potency [9] | Potency [10]

C=CCSCC1Nc2cc(Cl)c(S(N)(=O)=O)cc2S(=O)(=O)N1 (configuration not stated)
inactive: outcome [1] | Potency [2] | Potency [3] | Potency [4] | Potency [5] | outcome [6] | Potency [7] | Potency [8] | Potency [9] | Potency [10]

CC12CCC(CC1=O)C2(C)C (configuration not stated)
inactive: outcome [1] | Potency [2] | Potency [3] | Potency [4] | Potency [5] | outcome [6] | Potency [7] | Potency [9]

NC(CS)C(=O)O (configuration not stated)
inactive: outcome [1] | Potency [2] | Potency [3] | Potency [4] | Potency [5] | outcome [6] | Potency [7] | Potency [8] | Potency [9] | Potency [10]

CCc1cc(S(=O)(=O)O)c2cc(C(C)C)cccc1-2
inactive: outcome [1] | Potency [2] | Potency [3] | Potency [4] | Potency [5] | outcome [6] | Potency [7] | Potency [9]

O=C(O)c1ccccc1-c1ccc(C(F)(F)F)cc1
inactive: outcome [1] | Potency [2] | Potency [3] | Potency [4] | Potency [5] | outcome [6] | Potency [7] | Potency [9] | Potency [10]

Cc1ncc(CSSCc2cnc(C)c(O)c2CO)c(CO)c1O
inactive: outcome [1] | Potency [2] | Potency [3] | Potency [4] | Potency [5] | outcome [6] | Potency [7] | Potency [8] | Potency [9] | Potency [10]

OC[C@H]1O[C@@H]2O[C@H]3[C@H](O)[C@@H](O)[C@@H](O[C@H]4[C@H](O)[C@@H](O)[C@@H](O[C@H]5[C@H](O)[C@@H](O)[C@@H](O[C@H]6[C@H](O)[C@@H](O)[C@@H](O[C@H]7[C@H](O)[C@@H](O)[C@@H](O[C@H]8[C@H](O)[C@@H](O)[C@@H](O[C@H]9[C@H](O)[C@@H](O)[C@@H](O[C@H]1[C@H](O)[C@H]2O)O[C@@H]9CO)O[C@@H]8CO)O[C@@H]7CO)O[C@@H]6CO)O[C@@H]5CO)O[C@@H]4CO)O[C@@H]3CO
inactive: outcome [1] | Potency [2] | Potency [3] | Potency [4] | Potency [5] | outcome [6] | Potency [7] | Potency [8] | Potency [9] | Potency [10]

CNC(=O)c1c(I)c(NC(=O)CCCCC(=O)Nc2c(I)c(C(=O)O)c(I)c(C(=O)NC)c2I)c(I)c(C(=O)O)c1I
inactive: outcome [1] | Potency [2] | Potency [3] | Potency [4] | Potency [5] | outcome [6] | Potency [7] | Potency [9] | Potency [10]

Oc1ccc2c(c1)OC[C@@H](N1CCC(O)(c3ccc(F)cc3)CC1)[C@H]2O
inactive: outcome [1] | Potency [2] | Potency [3] | Potency [4] | Potency [5] | Potency [7] | Potency [8] | Potency [9] | Potency [10]

C1=C\CC/C=C\CC/C=C\CC/1
inactive: outcome [1] | Potency [2] | Potency [3] | Potency [4] | Potency [5] | outcome [6] | Potency [7] | Potency [9] | Potency [10]

CCn1cc(C(=O)O)c(=O)c2cc(F)c(N3CCN(C)CC3)cc21
inactive: activity change, negative = cytotoxicity [1] 5.85% [at 15.8 µM] | cytotoxicity increase [2] -8.3% [at 15.8 µM] | cytotoxicity [3] -1.13% [at 15.8 µM] | cytotoxicity increase [4] -17.6% [at 15.8 µM] | cytotoxicity increase [5] -3.43% [at 15.8 µM] | activity change, negative = cytotoxic [6] 0.92% [at 15.8 µM] | activity change, negative = cytotoxicity [7] 2.21% [at 15.8 µM] | activity change [9] -0.608% [at 15.8 µM, hits give high values] | activity change, negative = cytotoxicity [10] 5.05% [at 15.8 µM]

CC(C)c1ccc2oc3nc(N)c(C(=O)O)cc3c(=O)c2c1
inactive: outcome [1] | Potency [2] | Potency [3] | Potency [4] | Potency [5] | Potency [7] | Potency [8] | Potency [9] | Potency [10]

Nc1nc2c(ncn2CCC(CO)CO)c(=O)[nH]1
inactive: outcome [1] | Potency [2] | Potency [3] | Potency [4] | Potency [5] | Potency [7] | Potency [9] | Potency [10]

C[C@H](O)C(=O)Nc1c(I)c(C(=O)NC(CO)CO)c(I)c(C(=O)NC(CO)CO)c1I
inactive: outcome [1] | Potency [2] | Potency [3] | Potency [4] | Potency [5] | Potency [7] | Potency [8] | Potency [9] | Potency [10]

CC(C)CCCCCCN
inactive: outcome [1] | Potency [2] | Potency [3] | Potency [4] | Potency [5] | Potency [7] | Potency [8] | Potency [9] | Potency [10]

CCCOc1ccccc1-c1nc2n[nH]nc2c(=O)[nH]1
inactive: outcome [1] | Potency [2] | Potency [3] | Potency [4] | Potency [5] | Potency [8] | Potency [9] | Potency [10]

CCCC(C)C(=O)O (configuration not stated)
inactive: outcome [1] | Potency [2] | Potency [3] | Potency [4] | Potency [5] | Potency [7] | Potency [8] | Potency [9] | Potency [10]

CCOC(=O)[C@H](CCc1ccccc1)N[C@@H](C)C(=O)N1CCC[C@H]1C(=O)O
inactive: outcome [1] | Potency [2] | Potency [3] | Potency [4] | Potency [5] | Potency [7] | Potency [8] | Potency [9] | Potency [10]

CCC(C)(C)C1CCC(OC)CC1 (configuration not stated)
inactive: outcome [1] | Potency [2] | Potency [3] | Potency [4] | Potency [5] | outcome [6] | Potency [8] | Potency [9] | Potency [10]

CCn1c(=O)c2c(nc(/C=C/c3ccc(OC)c(OC)c3)n2C)n(CC)c1=O
inactive: outcome [1] | Potency [2] | Potency [3] | Potency [4] | Potency [5] | Potency [9]
active: Potency [7] 1690 nM | Potency [8] 1510 nM

OCC(CO)(CO)COCC(CO)(CO)CO
inactive: outcome [1] | Potency [2] | Potency [3] | Potency [4] | Potency [5] | outcome [6] | Potency [7] | Potency [9] | Potency [10]

— PubChem BioAssay (Tox21)
